A selection: hits, their analogues and other compounds. The true share with any hit is near 3.1%.
FGF22 binding: binders of recombinant human FGF22 by thermal shift; SYPRO orange fluorescence; percent of sucrose octasulfate shift, DMSO zero; activity (Tm shift, normalised), % at 9.99 µM; actives 1.5% (n = 340,000); AID 651658;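 active means mean Tm shift, scaled 0 neutral to 100 positive control, at about 1.3% or above, every replicate too, limit read from the data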
SIRT5 inh: blocks human SIRT5 desuccinylation of peptide | actives 1.1% (n = 330,000) | inhibition, % at 15 µM | Purified SirT5, succinyl-peptide AMC, trypsin-coupled fluorescence | Q9NXA8; in the data active means inhibition above about 15%
ERAP1 inh: blocks human ERAP1 aminopeptidase activity. recombinant ERAP1, Leu-AMC fluorescence, 60 min. Q9NZ08. inhibition, % at 10.7 µM. actives 0.15% (n = 340,000);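 active means mean replicate inhibition of at least 30%, or all replicates individually reaching that 30% level; inactive means mean below 30% and not every replicate reaching it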;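 further: 0% = neutral control wells and 100% = L-leucinethiol positive control wells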
CASP6 VEID inh: blocks human caspase-6 cleavage activity. P55212. purified caspase-6, Z-VEID-R110 cleavage fluorescence. inhibition, % at 12.5 µM. actives 0.53% (n = 350,000);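 active means mean inhibition across replicates at least about 35%, with every replicate also reaching that limit, limit read from the data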;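 further: 0% = median of neutral control wells and 100% = no fluorescence left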
Starred values were filed as active, the others as inactive; . = no result shown.

SMILES	FGF22 binding	SIRT5 inh	ERAP1 inh	CASP6 VEID inh
O=C(C1CC1)N1CCCCN2[C@H](CO)[C@H](c3ccc(C#CC4(O)CCCC4)cc3)[C@@H]2C1	0	2	1	2
O=C(C[C@@H]1C[C@H]2c3cc(NC(=O)c4ccc5c(c4)OCO5)ccc3O[C@H]2[C@H](CO)O1)NCc1cccnc1	0	12	-3	2
CCCCc1ccc(NC(=S)N2CCN(c3ccccn3)CC2)cc1	0	-4	-6	-2
CC(C)C(=O)Nc1cccc(C(=O)Nc2ccc(S(=O)(=O)Nc3nccs3)cc2)c1	0	11	-1	1
COc1ccc(NC(=S)Nc2ccc(OC(F)F)cc2)cn1	43*	0	2	2
Cc1ccc(C(=O)O)cc1NC(=S)NC(=O)c1ccc([N+](=O)[O-])c(C)c1	43*	-1	1	3
O=C(C1CC1)N1CC2(C1)[C@@H](c1ccccc1)[C@@H](CO)N2Cc1ccc(Cl)cc1	0	-5	-1	0
Cc1ccccc1S(=O)(=O)NC1OC(=O)C(Oc2ccccc2)=C1Br (stereo not given)	43*	-6	-1	6
Cc1csc2ncc(C(=O)Nc3ccc(C(F)(F)F)cc3)c(=O)n12	0	-3	3	0
CCOc1cccc(CN2CCC(N3CCC(C(=O)NCC4CCCO4)CC3)CC2)c1 (stereo not given)	0	21*	-1	-18
O=C(C[C@@H]1C=C[C@@H](NC(=O)c2ccc3c(c2)OCO3)[C@H](CO)O1)NCc1ccc(Oc2ccccc2)cc1	0	7	-10	-1
COC(=O)c1cn(C(=O)c2ccccc2Cl)c2ccccc12	0	26*	-3	1
COc1cccc(NC(=O)N2C[C@H](O)COC[C@@H]3O[C@H](CC(=O)NC4CCC4)CC[C@H]32)c1	0	0	-1	2
C/C=C/c1ccc2c(c1)O[C@H](CN(C)Cc1cccc(F)c1)[C@@H](C)CN([C@@H](C)CO)S2(=O)=O	0	17*	1	-2
C[C@H](CO)N1C[C@H](C)[C@H](CN(C)Cc2ccc(C(F)(F)F)cc2)Oc2ccc(NC(=O)Nc3ccc4c(c3)OCO4)cc2C1=O	0	4	0	4
C[C@@H]1CN([C@H](C)CO)S(=O)(=O)c2ccc(C#C[C@@H](C)O)cc2O[C@H]1CN(C)Cc1ccccc1	0	2	-1	-2
CCOC(=O)Cc1cnc(NC(=O)CSc2nc(C)cc(C)n2)s1	44*	-3	-4	-1
COc1ccc(OC)c(N/C(=N/c2nc(C)cc(C)n2)NC(C)=O)c1	0	0	1	53*
CCNC(=O)C[C@@H]1CC[C@@H]2[C@@H](COc3ccc(NC(=O)c4ccc(C(F)(F)F)cc4)cc3C(=O)N2C)O1	0	-5	-1	2
CCn1cc(CN2CCN(Cc3ccsc3)C(CCO)C2)cn1 (stereo not given)	44*	-2	1	-5
CCN(C(=O)Cc1c(C(=O)O)n(C)c2ccccc12)c1cc(OC)ccc1OC	0	-3	3	0
C[C@@H]1CN([C@@H](C)CO)C(=O)c2cc(C#CC3CCCCC3)cnc2O[C@@H]1CN(C)S(=O)(=O)c1cccc(F)c1	-1	18*	0	-3
CC(C)CN(CC(C)C)C(=O)c1cccc(S(=O)(=O)N2CCc3ccccc32)c1	44*	0	11	-2
C/C(N)=C(/C#N)C(=O)CSc1nnc(C)n1-c1ccccc1	43*	5	0	5
CCOc1cc(/C=C(\C(=O)O)c2ccc(S(=O)(=O)N3CCCC3)s2)ccc1OC	0	1	1	2
SMILES	FGF22 binding	SIRT5 inh	ERAP1 inh	CASP6 VEID inh
CC(C)c1ccc(Nc2ccc(C(=O)O)cc2[N+](=O)[O-])cc1	0	30*	2	2
CCc1ccc(-c2cc(C(=O)N/N=C/c3ccccn3)[nH]n2)cc1	0	0	2	0
CSCCC(NC(=O)COc1ccccc1)C(=O)N(C)CC(=O)Nc1c(C)cccc1C (stereo not given)	0	-5	-3	42*
CN1/C(=C\C(=O)Nc2ccc(Cl)cc2)C(C)(C)c2ccccc21	44*	5	1	-2
Cc1cc(NC(=O)c2ccno2)no1	0	19*	-1	1
C[C@H]1CN([C@@H](C)CO)C(=O)Cc2cc(NS(=O)(=O)c3ccccc3)ccc2O[C@H]1CN(C)C(=O)Nc1ccc(F)cc1	0	1	0	1
COc1ccc(OC)c(CCNC(=O)c2ccc(CS(=O)Cc3cccc(Cl)c3)o2)c1 (stereo not given)	0	-1	-4	-1
O=C(CC1CC1)N1CC[C@@H]2[C@H]1c1cc(-c3ccccc3)ccc1N[C@@H]2CO	0	-2	1	2
C/C=C/c1ccc2c(c1)O[C@@H](CN(C)Cc1ccccc1)[C@@H](C)CN([C@@H](C)CO)S2(=O)=O	0	2	2	3
CNC(=O)c1ccsc1NC(=O)CCS(=O)(=O)c1ccccc1	43*	1	2	-3
CCc1ccc(NC(=O)CSc2nc3ccccc3c(=O)n2CCCC(=O)NCCCN2CCOCC2)cc1	43*	1	4	2
O=CNc1ccc2c3c(cccc13)-c1ccccc1-2	45*	1	-4	-1
COc1ccc(S(=O)(=O)N2CCN(C(=O)COc3ccccc3)CC2)cc1	43*	-3	1	-1
COC(=O)C[C@H]1C[C@@H]2c3cc(NS(=O)(=O)c4ccccc4)ccc3O[C@@H]2[C@@H](CO)O1	0	.	.	.
Cc1ccc(NC(=O)CN2C(=O)S/C(=C\c3ccc(-c4cccc(C(=O)O)c4C)o3)C2=O)cc1C	44*	-6	0	.
COc1cc(OC)cc(C(=O)NNC(=O)CNC(=O)c2cccs2)c1	0	0	2	62*
O=C(Nc1cc(F)ccc1F)N1CC(=O)N2[C@H](CO)[C@H](c3ccc(C#CC4CCCC4)cc3)[C@@H]2C1	.	5	-2	-2
C/C(=N/NC(=O)CNC(=O)CCc1ccccc1)c1ccc(Cl)c(Cl)c1	0	16*	3	1
CCOc1ccc(S(=O)(=O)NN2Cc3ccccc3C2=N)cc1	0	18*	-1	0
Cc1ccc(S(=O)(=O)N(C)C[C@@H]2OCCCC[C@@H](C)Oc3ccc(NS(=O)(=O)c4c(C)noc4C)cc3C(=O)N([C@@H](C)CO)C[C@H]2C)cc1	0	5	-3	-2
C[C@@H]1CN([C@H](C)CO)C(=O)c2cc(NS(=O)(=O)c3ccc(Cl)cc3)ccc2O[C@@H]1CN(C)S(=O)(=O)c1cn(C)cn1	0	4	-1	0
NC(=O)C1CCN(C(=O)c2cc3c(s2)CCCC3)CC1	43*	4	1	4
COc1cccc(NC(=O)CN(C)C(C)C(=O)Nc2ccc(S(=O)(=O)N3CCOCC3)cc2)c1 (stereo not given)	0	-1	1	0
CC(=O)Nc1cccc(NC(=S)Nc2cccc(Cl)c2Cl)c1	0	1	-2	-1
COc1cc(/C=C2\SC(=S)N(CC(=O)O)C2=O)ccc1OS(=O)(=O)c1ccc(C)cc1	.	9	-7	41*
